This passage reports Potency results from PubChem BioAssay (Tox21).

Unmarked numbers belong to inactive results. Inconclusive results are not listed. Active and inactive are the calls of the source. Unless noted, the call rests on the fitted dose curve.

Assay [1] in a line: Nuclear factor erythroid 2-related factor 2/antioxidant responsive element (Nrf2/ARE) small molecule agonists: qHTS cell viability counter screen in human keratinocytes (AID 1919968; active means well fitted curve in the direction sought with a large enough effect in the repeat runs; an effect the other way counts as inactive or inconclusive; further: nearly all actives have a fitted effect of over 55% in size). An outline of the steps:
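Parallel cytotoxicity read: KeratinoSens HaCaT cells, compound treatment 23 h, viability by CellTiter-Fluor fluorescence 1 h post-reagent.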
In general terms: Quantitative high-throughput screening tests each substance at several concentrations.

Assay [2] is described as follows: Nuclear factor erythroid 2-related factor 2/antioxidant responsive element (Nrf2/ARE) small molecule agonists: luciferase reporter gene qHTS assay in human keratinocytes (AID 1919969). Further: nearly all actives have a fitted effect of over 35% in size.
Assay [3] deals with Gonadotropin-releasing hormone receptor (Homo sapiens) (UniProt P30968). The assay can be described thus: Human gonadotropin-releasing hormone receptor (GnRHR) small molecule agonists, calcium flux assay in GnRHR-HEK293 cells (AID 1920063). Further: nearly all actives have a fitted effect of over 35% in size. An outline of the steps: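 Calcium flux, agonist mode, human GnRHR stably integrated in HEK293; dye 1 h at 37 C before compound; Ex/Em=480/540 kinetic read, 3 min; 15 concentrations, triplicate.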
Gonadotropin-releasing hormone receptor (Homo sapiens), sequence (P30968 whole entry, looked up): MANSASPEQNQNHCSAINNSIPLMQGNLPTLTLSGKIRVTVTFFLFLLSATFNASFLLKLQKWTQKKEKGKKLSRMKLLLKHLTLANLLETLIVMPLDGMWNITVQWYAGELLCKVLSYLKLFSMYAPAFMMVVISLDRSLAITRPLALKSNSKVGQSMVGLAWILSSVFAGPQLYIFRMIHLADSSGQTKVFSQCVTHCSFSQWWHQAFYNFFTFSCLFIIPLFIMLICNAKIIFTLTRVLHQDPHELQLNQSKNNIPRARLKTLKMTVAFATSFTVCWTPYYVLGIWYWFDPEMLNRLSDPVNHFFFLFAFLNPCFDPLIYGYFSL
On the technique in general: Calcium flux is commonly read through the fluorescence of an indicator in the cells.

The target in assay [4] is KiSS-1 receptor (Homo sapiens) (UniProt Q969F8). The experiment in a line: Human kisspeptin (KISS1R) small molecule agonists, calcium flux assay in KISS1R-HEK293 cells (AID 1920064; active means well fitted curve in the direction sought with a large enough effect in the repeat runs; an effect the other way counts as inactive or inconclusive). The gist of the method:
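Triplicate 15-concentration series were applied to dye-loaded human KISS1R HEK293 cells, and agonist-evoked calcium fluorescence was captured for 3 min.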

Assay [5] is described as follows: G protein-coupled receptor (GPCR) small molecule agonists, calcium flux assay: HEK293 wild type cell line counter screen (AID 1920065). The gist of the method: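 Non-specific calcium responders were flagged by adding DMSO-dissolved compounds to dye-loaded cells and reading 480/540 nm fluorescence each second for 3 min; ATP served as positive control.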
Assay [6] can be described thus: p53 small molecule agonists, cell-based qHTS assay with human liver microsomes (AID 1963577). The gist of the method: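 Cells carrying a p53-responsive bla reporter were rested 5 h (37 C, 5% CO2) before compound transfer. Human liver microsomes plus NADPH, 0.5 mg/mL final apiece, supplied metabolism during the 16 h 37 C exposure.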
Assay [7] is described as follows: p53 small molecule agonists, cell-based qHTS assay with rat liver microsomes (AID 1963578). The gist of the method:
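Fluorescence from a beta-lactamase reporter under a p53 response element was measured after cells had been incubated 16 h at 37 C with test compound and rat liver microsomes plus NADPH (0.5 mg/mL final each).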

A short description of assay [8]: p53 small molecule agonists, cell-based qHTS assay with human liver microsomes: qHTS cell viability counter screen (AID 1963579). Further: nearly all actives have a fitted effect of over 45% in size. An outline of the steps: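 Seed p53RE-bla cells at 4,000 per well; incubate 5 h at 37 C; add compound, human liver microsomes and NADPH; incubate 16 h at 37 C; add CellTiter-Glo; after 30 min at room temperature, read luminescence.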
The nature of assay [9]: p53 small molecule agonists, cell-based qHTS assay with rat liver microsomes: qHTS cell viability counter screen (AID 1963580). Further: nearly all actives have a fitted effect of over 45% in size. The gist of the method: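 After the beta-lactamase ratio was read, CellTiter-Glo was added to the same wells and luminescence measured at 30 min; cells had been treated 16 h at 37 C with compounds, rat liver microsomes and NADPH (0.5 mg/mL final each).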

A short description of assay [10]: p53 small molecule agonists, cell-based qHTS assay: qHTS cell viability counter screen (AID 1963581). Further: nearly all actives have a fitted effect of over 45% in size. The gist of the method: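 Multiplexed with the reporter read, a CellTiter-Glo step (30 min, room temperature) gauges ATP-based viability of HCT-116 p53RE-bla cells after 16 h compound incubation at 37 C.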
Assay [11] is described as follows: p53 small molecule agonists, cell-based qHTS assay (AID 1963582; active means well fitted activation curve with a large enough effect in the signal ratio in the repeat runs, not every such curve was filed as active; the % refers to the signal ratio). An outline of the steps: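 Beta-lactamase reporter cells (p53RE-bla) treated with compounds for 16 h at 37 C; FRET substrate, 2 h, room temperature; fluorescence intensity.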
In assay [12] the target is 5-hydroxytryptamine receptor 2A (Homo sapiens) (UniProt P28223). The experiment in a line: 5-hydroxytryptamine receptor 2A (HTR2A) small molecule antagonists, cell-based qHTS assay (AID 1963586). Further: nearly all actives have a fitted effect of over 45% in size. The gist of the method: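 CHO cells stably expressing human HTR2A were plated for 18 h at 37 C, then loaded with calcium dye for 1 h. Compounds were preincubated 5 min at room temperature before DOI (4 nM solution) was added. Kinetic fluorescence was read for 3 min.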
5-hydroxytryptamine receptor 2A (Homo sapiens), sequence (P28223 whole entry, looked up): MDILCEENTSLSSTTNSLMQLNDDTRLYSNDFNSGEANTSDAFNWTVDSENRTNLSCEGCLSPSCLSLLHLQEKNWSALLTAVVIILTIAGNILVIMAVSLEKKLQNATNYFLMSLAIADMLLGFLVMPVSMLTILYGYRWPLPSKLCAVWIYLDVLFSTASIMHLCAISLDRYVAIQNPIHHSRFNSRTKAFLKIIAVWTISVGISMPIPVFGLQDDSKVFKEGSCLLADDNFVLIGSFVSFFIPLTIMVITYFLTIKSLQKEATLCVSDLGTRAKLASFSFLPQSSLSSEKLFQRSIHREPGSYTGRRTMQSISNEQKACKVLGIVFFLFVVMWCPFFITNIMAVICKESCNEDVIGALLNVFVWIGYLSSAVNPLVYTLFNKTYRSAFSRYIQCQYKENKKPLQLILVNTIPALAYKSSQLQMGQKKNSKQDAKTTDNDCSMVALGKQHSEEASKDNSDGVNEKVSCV

Assay [13] shares this target. The experiment in a line: 5-hydroxytryptamine receptor 2A (HTR2A) small molecule agonists, cell-based qHTS assay (AID 1963587). Further: nearly all actives have a fitted effect of over 30% in size. An outline of the steps: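 CHO cells stably expressing human HTR2A, plated 18 h, loaded with calcium dye 1 h at 37 C. Agonist mode: compounds added and intracellular calcium fluorescence recorded kinetically for 2 min at 1 sec intervals.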

Assay [14] addresses Muscarinic acetylcholine receptor M1 (Homo sapiens) (UniProt P11229). The experiment in a line: Cholinergic receptor muscarinic 1 (CHRM1) small molecule antagonists, cell-based qHTS assay (AID 1963588). Further: nearly all actives have a fitted effect of over 40% in size. Further: potency means the concentration at half of the fitted maximal effect. The gist of the method: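 Compounds were tested at 15 concentrations in three independent runs. Dye-loaded CHRM1-CHO cells were exposed 5 min at room temperature before stimulation by acetylcholine added at 50nM. Intracellular calcium was read kinetically on FDSS for 3 min.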

Assay [15] shares this target. The assay can be described thus: Cholinergic receptor muscarinic 1 (CHRM1) small molecule agonists, cell-based qHTS assay (AID 1963589). Further: nearly all actives have a fitted effect of over 35% in size. An outline of the steps:
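qHTS, 15-point titration, 3 independent runs: compounds pin-transferred onto dye-loaded CHRM1-CHO cells (human M1), calcium fluorescence followed every second to detect agonism.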

A short description of assay [16]: cAMP Responsive Elements (CRE) small molecule agonists, cell-based qHTS assay (AID 1963590). The gist of the method: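 Quantitative HTS for CRE agonists: HEK 293T CRE-bla cells, overnight plating, 3 h compound incubation at 37 C/5% CO2, then 2 h room-temperature LiveBLAzer B/G FRET substrate loading.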
Assay [17] is described as follows: cAMP Responsive Elements (CRE) small molecule antagonists, cell-based qHTS assay (AID 1963591; active means well fitted inhibition curve with a large enough effect in the signal ratio in the repeat runs, not every such curve was filed as active; the % refers to the signal ratio). The gist of the method:
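Fluorescence intensity from cleaved LiveBLAzer B/G substrate (2 h, room temperature) quantified CRE-bla activity in HEK 293T cells exposed 3 h to compound with 0.25 uM final NKH477.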

Assay [18] concerns the target Beta-2 adrenergic receptor (Homo sapiens) (UniProt P07550). The experiment in a line: Adrenergic beta2 receptor (ADRB2) small molecule antagonists, cell-based qHTS assay (AID 1963592). Further: series mostly up to about 92 µM; nearly all actives have a fitted effect of over 50% in size. An outline of the steps: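 Assay format: CHO-ADRB2 cells, 18-20hr seeding at 37C/5% CO2, then compound plus 1nM isoproterenol agonist mix for 0.5hr RT. Homogeneous time-resolved fluorescence cAMP detection after 1hr, expressed as 665/615 nm ratio.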

Assay [19] has the same target. The assay can be described thus: Adrenergic beta2 receptor (ADRB2) small molecule agonists, cell-based qHTS assay (AID 1963593).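 Further: CHO cells stably overexpressing human ADRB2.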 An outline of the steps: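 CHO cells stably over-expressing ADRB2 were plated overnight at 37C, then dosed with compounds plus a stimulation mix containing 100uM IBMX and 25uM Ro-20-1724 for 0.5hr at room temperature. cAMP was measured by HTRF competition, 1hr.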

Assay [20] deals with D(2) dopamine receptor (Homo sapiens) (UniProt P14416). The assay can be described thus: Dopamine D2 receptor (DRD2) small molecule agonists, cell-based qHTS assay (AID 1963594). Further: nearly all actives have a fitted effect of over 35% in size. The gist of the method: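 HEK293 cells stably expressing human DRD2, pre-treated with PDE inhibitor Ro20-1724 (0.1 mM final) and compound 10 min at room temperature, then stimulated with NKH477 (200nM […]) for 30 min. cAMP read by HTRF (665/620 nm).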
D(2) dopamine receptor (Homo sapiens), sequence (P14416 whole entry, looked up): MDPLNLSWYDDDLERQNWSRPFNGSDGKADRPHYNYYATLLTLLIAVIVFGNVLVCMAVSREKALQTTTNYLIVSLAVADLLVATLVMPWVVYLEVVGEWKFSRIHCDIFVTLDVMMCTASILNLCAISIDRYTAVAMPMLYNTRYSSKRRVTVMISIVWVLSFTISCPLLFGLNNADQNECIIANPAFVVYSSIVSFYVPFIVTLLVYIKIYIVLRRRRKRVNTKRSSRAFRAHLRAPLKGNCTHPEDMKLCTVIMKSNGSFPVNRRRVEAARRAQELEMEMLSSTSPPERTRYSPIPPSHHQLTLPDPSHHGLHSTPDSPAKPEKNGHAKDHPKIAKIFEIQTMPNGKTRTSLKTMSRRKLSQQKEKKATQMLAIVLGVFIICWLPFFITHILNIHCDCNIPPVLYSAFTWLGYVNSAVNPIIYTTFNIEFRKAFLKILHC

Muscarinic acetylcholine receptor M1 (Homo sapiens), sequence (P11229 whole entry, looked up): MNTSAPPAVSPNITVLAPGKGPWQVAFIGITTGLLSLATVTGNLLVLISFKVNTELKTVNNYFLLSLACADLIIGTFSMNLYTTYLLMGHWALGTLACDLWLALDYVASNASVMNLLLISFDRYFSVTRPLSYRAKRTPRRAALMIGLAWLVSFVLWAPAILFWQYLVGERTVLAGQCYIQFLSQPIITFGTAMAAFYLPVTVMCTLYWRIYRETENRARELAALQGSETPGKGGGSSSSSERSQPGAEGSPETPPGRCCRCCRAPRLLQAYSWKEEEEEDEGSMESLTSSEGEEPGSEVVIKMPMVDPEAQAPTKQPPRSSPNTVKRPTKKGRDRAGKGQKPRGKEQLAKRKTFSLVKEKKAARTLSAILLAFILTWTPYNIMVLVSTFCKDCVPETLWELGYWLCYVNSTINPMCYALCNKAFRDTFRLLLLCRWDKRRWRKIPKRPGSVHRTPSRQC
Beta-2 adrenergic receptor (Homo sapiens), sequence (P07550 whole entry, looked up): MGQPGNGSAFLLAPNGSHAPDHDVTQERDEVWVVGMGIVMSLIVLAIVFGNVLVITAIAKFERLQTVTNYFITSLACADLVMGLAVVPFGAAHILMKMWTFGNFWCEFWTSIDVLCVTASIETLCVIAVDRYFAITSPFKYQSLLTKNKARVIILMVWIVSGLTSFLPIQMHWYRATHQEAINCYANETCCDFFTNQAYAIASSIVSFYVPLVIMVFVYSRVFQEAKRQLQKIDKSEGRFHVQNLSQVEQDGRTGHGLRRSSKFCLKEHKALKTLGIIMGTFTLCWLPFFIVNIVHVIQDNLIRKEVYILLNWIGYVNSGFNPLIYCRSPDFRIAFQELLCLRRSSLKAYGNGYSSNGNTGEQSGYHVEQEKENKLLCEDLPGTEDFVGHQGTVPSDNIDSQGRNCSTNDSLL
KiSS-1 receptor (Homo sapiens), sequence (Q969F8 whole entry, looked up): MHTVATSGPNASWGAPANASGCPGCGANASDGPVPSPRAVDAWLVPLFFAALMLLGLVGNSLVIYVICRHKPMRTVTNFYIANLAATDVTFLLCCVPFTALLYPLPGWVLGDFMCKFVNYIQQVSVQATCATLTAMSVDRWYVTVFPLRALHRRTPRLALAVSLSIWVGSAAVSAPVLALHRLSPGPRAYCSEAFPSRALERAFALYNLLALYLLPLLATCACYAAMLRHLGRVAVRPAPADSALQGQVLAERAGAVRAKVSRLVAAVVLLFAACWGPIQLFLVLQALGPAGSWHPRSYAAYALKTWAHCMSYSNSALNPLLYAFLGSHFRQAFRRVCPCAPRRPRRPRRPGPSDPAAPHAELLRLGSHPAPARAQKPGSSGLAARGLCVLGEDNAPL

As to `COC(C)(C)CCO`, the Potency entry in [1], in assay [2], in [3], in [4], in assay [5] and in [6] was “inactive” each time. The Potency result in [7], in assay [8], in assay [9], in assay [10], in assay [11] and in assay [12] was “inactive” in each case. For the same compound, the Potency entry in assay [13], in [14], in [15], in assay [16], in assay [17] and in assay [18] was “inactive” in each case. Moreover, the Potency result in assay [19] and in [20] was “inactive” in each case.
Take `C=C(C)C(=O)OCCCCCCOC(=O)C(=C)C`: the Potency entry in assay [1], in assay [2], in assay [3], in assay [4], in assay [5] and in assay [6] was “inactive” each time. Moreover, the Potency result in assay [7], in assay [8], in [9], in [10], in assay [11] and in assay [12] was “inactive” each time. In addition, the Potency result in [13], in [14], in [15], in assay [16], in [17] and in assay [18] was “inactive” each time. The Potency result in assay [19] and in assay [20] was “inactive” each time.
As for `CC(C)CCCC(C)CCO` (stereo not given), the Potency entry in assay [1], in assay [2], in [3], in [4], in [5] and in assay [6] was “inactive” in each case. Moreover, the Potency entry in assay [7], in assay [8], in [9], in [10], in assay [11] and in [12] was “inactive” in each case. Moreover, the Potency result in assay [13], in assay [14], in assay [15], in assay [16], in [17] and in assay [18] was “inactive” in each case. For the same compound, the Potency result in assay [19] and in assay [20] was “inactive” throughout.
With `CCOC(=O)c1c(C)n(C)c2ccc(O)cc12`, the Potency result in assay [1], in assay [2], in assay [3], in [4], in assay [5] and in [6] was “inactive” throughout. Moreover, the Potency result in assay [7], in assay [8], in [9], in assay [10], in assay [11] and in [12] was “inactive” throughout. Further, the Potency entry in assay [13], in assay [14], in [15], in [16], in assay [17] and in assay [18] was “inactive” throughout. Also, the Potency result in assay [19] and in assay [20] was “inactive” throughout.
Regarding `OCCCC1CCCCC1`, the Potency entry in assay [1], in assay [2], in assay [3], in [4], in [5] and in assay [6] was “inactive” in each case. In addition, the Potency result in assay [7], in assay [8], in assay [9], in assay [10], in [11] and in assay [12] was “inactive” throughout. Besides, the Potency result in assay [13], in assay [14], in [15], in assay [16], in [17] and in [18] was “inactive” in each case. Also, the Potency result in [19] and in assay [20] was “inactive” each time.
As for `CN(C)CCOC(c1ccc(Cl)cc1)c1ccccn1` (stereo not given), the Potency entry in assay [1], in [2], in assay [3], in assay [4], in [5] and in assay [6] was “inactive” each time. The Potency result in assay [7], in assay [8], in assay [9], in [10], in [11] and in assay [12] was “inactive” each time. In addition, the Potency result in assay [13], in assay [15], in assay [16], in assay [17], in assay [18] and in [19] was “inactive” each time. Moreover, the Potency entry in assay [20] was “inactive”. The Potency in [14] was 4.6 µM (active).
On to `O=S(=O)(O)CC(O)CCl` (stereo not given), for which the Potency result in assay [1], in assay [2], in [3], in assay [4], in assay [5] and in assay [6] was “inactive” in each case. Also, the Potency result in [7], in assay [8], in assay [9], in assay [10], in [11] and in assay [12] was “inactive” throughout. Besides, the Potency entry in [13], in assay [14], in [15], in assay [16], in [17] and in assay [18] was “inactive” throughout. In addition, the Potency result in [19] and in assay [20] was “inactive” throughout.
